Laboratory results taken from PubChem BioAssay AID1159580 (chemical genetic matrix, 2015).
Several values for one entry are separate records, joined by “and”; a condition that tells them apart may be missing. Equal values may be shown once. Among all 5,500 compounds or so, about 2,000 (36%) were called active. Inconclusive results (about 18%) are left out. Rule as the data show it: active = normalized growth mostly below about 0.91 (no sharp cut-off); inconclusive = no clear call, values can overlap the other calls; inactive = mostly above about 0.92. The list shows a part of the results.

Assay: chemical genetic growth profiling, strain panel (AID 1159580);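 also: tested at 20 µM; growth read once vehicle control cultures reached saturation at 30 °C; 1 = growth at the plate median or of vehicle wells; lower values mean less growth of the strain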
Details: S. cerevisiae deletion strains, growth OD

Measured: normalized growth

CCCNC(=O)NS(=O)(=O)c1ccc(Cl)cc1
inactive: locus YAL013W, strain DEP1, active compounds read low 1.01 and 0.978 | locus YAL021C, strain ccr4, active compounds read low 1.02 | locus YAL026C, strain drs2, active compounds read low 1.01 | locus YAL030W, strain snc1, active compounds read low 1.01 | locus YAL040C, strain CLN3, active compounds read low 1.09 | locus YBL061C, strain skt5, active compounds read low 1.01 | locus YBR009C, strain hhf1, active compounds read low 1.02 | locus YBR021W, strain FUR4, active compounds read low 1.03 | locus YBR023C, strain chs3, active compounds read low 1.02 | locus YBR171W, strain sec66, active compounds read low 1.01 | locus YBR229C, strain ROT2, active compounds read low 0.993 | locus YBR231C, strain swc5, active compounds read low 1.01 | locus YBR279W, strain paf1, active compounds read low 1.01 | locus YCL011C, strain gbp2, active compounds read low 1 | locus YCL016C, strain dcc1, active compounds read low 1.01 | locus YCL029C, strain bik1, active compounds read low 1.01 | locus YCL061C, strain MRC1 (second series), active compounds read low 0.997 | locus YCL069W, strain vba3, active compounds read low 1.01 | locus YCR088W, strain abp1, active compounds read low 0.996 | locus YDL005C, strain med2, active compounds read low 1.01 | locus YDL035C, strain GPR1, active compounds read low 1 | locus YDL040C, strain nat1, active compounds read low 1.01 | locus YDL074C, strain BRE1, active compounds read low 1.01 | locus YDL101C, strain DUN1, active compounds read low 1.03 | locus YDL134C, strain PPH21, active compounds read low 1 | locus YDL185W, strain tfp1, active compounds read low 1 | locus YDL192W, strain arf1, active compounds read low 1.03 | locus YDR001C, strain nth1, active compounds read low 1.01 | locus YDR069C, strain doa4, active compounds read low 1.03 | locus YDR101C, strain arx1, active compounds read low 1.01 | locus YDR137W, strain rgp1, active compounds read low 0.994 | locus YDR150W, strain NUM1, active compounds read low 0.986 and 1 | locus YDR159W, strain sac3, active compounds read low 1.01 | locus YDR162C, strain NBP2, active compounds read low 0.984 | locus YDR195W, strain ref2 1.03 | locus YDR297W, strain sur2, active compounds read low 1.02 | locus YDR318W, strain mcm21, active compounds read low 1.01 | locus YDR334W, strain swr1, active compounds read low 1.01 | locus YDR335W, strain msn5, active compounds read low 1.02 | locus YDR363W, strain ESC2, active compounds read low 0.97 | locus YDR388W, active compounds read low 1.01 | locus YDR392W, strain spt3, active compounds read low 1 | locus YDR502C, strain sam2, active compounds read low 1.05 | locus YEL003W, strain gim4, active compounds read low 1.02 | locus YEL037C, strain rad23, active compounds read low 1.01 | locus YEL061C, strain CIN8 (second series), active compounds read low 1.02 | locus YEL061C, strain CIN8, active compounds read low 0.997 | locus YER002W, strain NOP16, active compounds read low 1.01 | locus YER015W, strain faa2, active compounds read low 1.02 | locus YER016W, strain bim1, active compounds read low 0.989 | locus YER110C, active compounds read low 0.998 | locus YER111C, strain swi4, active compounds read low 1.02 | locus YER155C, strain BEM2 (second series), active compounds read low 1.03 | locus YER155C, strain BEM2, active compounds read low 1.01 | locus YER167W, strain BCK2, active compounds read low 1 | locus YFR010W, strain ubp6, active compounds read low 1.04 | locus YGL078C, strain dbp3, active compounds read low 1.02 | locus YGL167C, strain pmr1, active compounds read low 0.991 | locus YGL173C, strain kem1, active compounds read low 1.02 | locus YGL227W, strain vid30, active compounds read low 1.02 | locus YGL240W, strain doc1, active compounds read low 1.03 | locus YGL248W, strain PDE1, active compounds read low 1.03 | locus YGL253W, strain hxk2, active compounds read low 1.01 | locus YGR135W, strain pre9, active compounds read low 1.05 | locus YGR229C, strain SMI1, active compounds read low 0.994 | locus YGR252W, strain gcn5, active compounds read low 1.07 | locus YHR013C, strain ard1, active compounds read low 1.05 | locus YHR027C, strain rpn1, active compounds read low 1.01 | locus YHR030C, strain SLT2, active compounds read low 0.991 and 1.01 | locus YHR079C, strain IRE1 (second series), active compounds read low 1.01 | locus YHR079C, strain IRE1, active compounds read low 0.986 | locus YHR094C, strain hxt1, active compounds read low 1.01 | locus YHR129C, strain ARP1, active compounds read low 1.01 | locus YHR142W, strain chs7, active compounds read low 1.04 | locus YHR200W, strain rpn10, active compounds read low 1.01 | locus YIL066C, strain RNR3, active compounds read low 0.998 | locus YIL073C, strain SPO22, active compounds read low 1.02 | locus YIL125W, strain kgd1, active compounds read low 0.997 | locus YIR030C, strain dcg1, active compounds read low 0.997 | locus YJL092W, strain hpr5, active compounds read low 1 | locus YJL095W, strain BCK1 (second series), active compounds read low 1.02 | locus YJL095W, strain BCK1, active compounds read low 1.05 and 0.979 | locus YJL115W, strain asf1, active compounds read low 1.02 | locus YJL129C, strain trk1, active compounds read low 1.02 | locus YJL134W, strain LCB3, active compounds read low 0.996 | locus YJL154C, strain vps35, active compounds read low 1.01 | locus YJL164C, strain tpk1, active compounds read low 1.01 | locus YJL166W, strain qcr8, active compounds read low 1.01 | locus YJL168C, strain set2, active compounds read low 1.01 | locus YJL187C, strain SWE1 (second series), active compounds read low 1.03 | locus YJR043C, strain POL32, active compounds read low 1 | locus YJR066W, strain TOR1, active compounds read low 0.983 | locus YKL009W, strain mrt4, active compounds read low 1.01 | locus YKL068W, active compounds read low 0.984 | locus YKL085W, strain MDH1 (second series), active compounds read low 0.979 | locus YKL085W, strain MDH1, active compounds read low 0.979 | locus YKL160W, strain elf1, active compounds read low 1.02 | locus YKR001C, strain vps1, active compounds read low 0.992 | locus YKR026C, strain gcn3, active compounds read low 0.99 | locus YKR091W, strain srl3, active compounds read low 1.01 | locus YLL001W, strain dnm1, active compounds read low 1.01 | locus YLL026W, active compounds read low 1.02 | locus YLL041C, strain sdh2, active compounds read low 0.991 | locus YLR027C, strain aat2, active compounds read low 1.01 | locus YLR039C, strain RIC1, active compounds read low 0.967 | locus YLR058C, strain SHM2, active compounds read low 1.02 | locus YLR102C, strain apc9, active compounds read low 1 | locus YLR113W, strain HOG1, active compounds read low 0.99 | locus YLR221C, strain rsa3, active compounds read low 1 | locus YLR258W, strain gsy2, active compounds read low 1.01 | locus YLR262C, strain YPT6 (second series), active compounds read low 1 | locus YLR262C, strain YPT6, active compounds read low 0.977 | locus YLR268W, strain sec22, active compounds read low 1.01 | locus YLR320W, strain mms22, active compounds read low 1.02 | locus YLR330W, strain CHS5, active compounds read low 1 | locus YLR342W, strain FKS1 (second series), active compounds read low 0.984 | locus YLR342W, strain FKS1, active compounds read low 1.02 | locus YLR357W, strain rsc2, active compounds read low 1.03 | locus YLR370C, strain arc18, active compounds read low 1.02 | locus YLR371W, strain rom2, active compounds read low 0.997 | locus YLR384C, strain iki3, active compounds read low 1.03 | locus YLR418C, strain cdc73, active compounds read low 1.08 | locus YML016C, strain PPZ1, active compounds read low 0.997 | locus YML032C, strain rad52, active compounds read low 0.996 | locus YML120C, strain ndi1, active compounds read low 1.02 | locus YML124C, strain tub3, active compounds read low 0.997 | locus YMR058W, strain fet3, active compounds read low 1 | locus YMR078C, strain ctf18, active compounds read low 1 | locus YMR125W, strain sto1, active compounds read low 1 | locus YMR129W, active compounds read low 1.01 | locus YMR205C, strain PFK2, active compounds read low 1.02 | locus YMR223W, strain ubp8, active compounds read low 1.03 | locus YMR231W, strain pep5, active compounds read low 1.01 | locus YMR263W, strain SAP30, active compounds read low 0.991 | locus YMR307W, strain GAS1, active compounds read low 1.09 | locus YNL067W, strain RPL9B, active compounds read low 1.03 | locus YNL071W, strain lat1, active compounds read low 1.03 | locus YNL128W, strain TEP1, active compounds read low 1.01 | locus YNL153C, strain GIM3, active compounds read low 1.02 and 1.01 | locus YNL175C, strain NOP13, active compounds read low 1.02 | locus YNL183C, strain NPR1, active compounds read low 0.935 | locus YNL197C, strain WHI3, active compounds read low 1.02 | locus YNL209W, strain ssb2, active compounds read low 1 | locus YNL224C, strain SQS1, active compounds read low 0.983 | locus YNL233W, strain BNI4, active compounds read low 1.02 | locus YNL248C, strain rpa49, active compounds read low 1.09 | locus YNL250W, strain rad50, active compounds read low 1 | locus YNL271C, strain bni1, active compounds read low 1.01 | locus YNL298W, strain CLA4, active compounds read low 0.99 | locus YNL307C, strain MCK1, active compounds read low 1.01 | locus YNL322C, strain KRE1 (second series), active compounds read low 1 | locus YNL322C, strain KRE1, active compounds read low 0.988 | locus YNR049C, strain mso1, active compounds read low 1.02 | locus YNR052C, strain pop2, active compounds read low 1.01 | locus YOL012C, strain htz1 0.677 | locus YOL147C, strain pex11, active compounds read low 0.996 | locus YOR001W, strain rrp6, active compounds read low 1.02 | locus YOR061W, strain CKA2, active compounds read low 1.01 | locus YOR069W, strain VPS5, active compounds read low 0.992 | locus YOR070C, strain gyp1, active compounds read low 1.01 | locus YOR080W, strain dia2, active compounds read low 1.03 | locus YOR083W, strain WHI5 (second series), active compounds read low 0.985 | locus YOR083W, strain WHI5, active compounds read low 1.01 | locus YOR106W, strain vam3, active compounds read low 1.01 | locus YOR136W, strain idh2, active compounds read low 1 | locus YOR144C, strain elg1, active compounds read low 1.01 | locus YOR184W, strain ser1, active compounds read low 1.01 | locus YOR231W, strain MKK1, active compounds read low 0.971 | locus YOR265W, strain rbl2, active compounds read low 1.01 | locus YOR270C, strain vph1, active compounds read low 1.01 | locus YOR290C, strain snf2, active compounds read low 1.02 | locus YOR316C, strain cot1, active compounds read low 1 | locus YPL051W, strain arl3, active compounds read low 1.02 | locus YPL078C, strain atp4, active compounds read low 1.02 | locus YPL106C, strain sse1, active compounds read low 1.03 | locus YPL240C, strain hsp82, active compounds read low 1.01 | locus YPL241C, strain CIN2, active compounds read low 0.997 | locus YPL256C, strain CLN2, active compounds read low 0.975 | locus YPR119W, strain clb2, active compounds read low 0.999 | locus YPR141C, strain kar3, active compounds read low 1 | locus YPR163C, strain tif3, active compounds read low 1 | locus YPR167C, strain met16, active compounds read low 1 | strain wtn01, active compounds read low 1.01
